In the library only some 1.6% were active in any assay of this set; here they are far more common.
KCNQ2 enhance: KCNQ2 (rat) channel potentiation; B-score at 10 µM; AID 2239; 310,000 compounds, 0.54% hits; CHO-K1 KCNQ2, FluxOR thallium flux fluorescence; active compounds read high;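 active = fluorescence ratio B-score at least 3 SD of library B-scores, with initial fluorescence B-score within 3 of them, cut at about 5.3 in these data; same plate scores as AID 2156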;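 note: B-score of peak minus minimum over baseline fluorescence ratio after K+ and Tl+ stimulus; positive B-score means potentiation of KCNQ2 with more thallium influx and brighter signal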
KCNQ2 block: blocks the rat KCNQ2 potassium channel | AID 2156 | CHO-K1 KCNQ2, FluxOR thallium flux, 20 min; active compounds read low | O88943 | B-score at 10 µM | 310,000 compounds, 1.1% hits;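 active = fluorescence ratio B-score at most minus 3 library SDs, with starting brightness B-score within 2 library SDs, cut at about -5.5 in these data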
Kir21 confirm: confirmation of mouse Kir2.1 potassium channel inhibitors | shares compounds with KCNQ2 enhance | Kir2.1-expressing cells, FluxOR thallium flux fluorescence; active compounds read low | Tl flux remaining, % of negative control (active compounds read low), % at 10 µM | 2,300 compounds, 41% hits | AID 2032;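 active = Primary-screen hit whose thallium flux fell at least 3 control SD below untreated wells in both duplicates, with normal baseline fluorescence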
Target sequence (P35561 whole entry, looked up): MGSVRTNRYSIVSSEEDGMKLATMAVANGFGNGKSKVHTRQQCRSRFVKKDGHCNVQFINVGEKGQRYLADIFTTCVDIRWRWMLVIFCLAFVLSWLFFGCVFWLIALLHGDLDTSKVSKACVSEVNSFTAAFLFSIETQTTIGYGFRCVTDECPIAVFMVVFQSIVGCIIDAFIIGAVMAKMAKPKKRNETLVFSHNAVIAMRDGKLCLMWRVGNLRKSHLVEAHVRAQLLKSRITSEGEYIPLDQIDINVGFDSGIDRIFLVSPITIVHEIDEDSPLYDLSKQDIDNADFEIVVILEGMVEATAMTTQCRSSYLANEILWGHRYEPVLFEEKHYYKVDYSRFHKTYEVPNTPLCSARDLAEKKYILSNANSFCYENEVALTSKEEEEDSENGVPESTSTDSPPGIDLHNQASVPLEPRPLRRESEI
HEK293 ctr: counter-screen for Kir2.1 inhibitors: effect in parental HEK293 cells; shares compounds with KCNQ2 enhance; FluxOR thallium flux fluorescence; 0% = unstimulated blank wells; FluxOR signal as % of negative control (100 = no effect), % at 10 µM; 2,300 compounds, 19% hits; AID 2105;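 active = dye signal at least 3 control SD above or below untreated wells in both duplicates, raw fluorescence within 3, either direction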;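 note: percent is based on the flux ratio of peak minus minimum fluorescence over baseline F0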
CHO-K1 ctr: counter-screen for KCNQ2 potentiators: effect in parental CHO-K1 cells; activity increase over 3SD of controls, % at 10 µM; FluxOR thallium flux fluorescence; zero = vehicle mean+3SD, 100% = vehicle-minus-blank window; 1,200 compounds, 43% hits; shares compounds with KCNQ2 enhance;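 active = signal rise of at least 3 SD above the untreated control mean, in both duplicate wells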;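 note: counter screen of KCNQ2 potentiator hits so any rise reflects channel-independent effects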
KCNQ1 pot spec: selectivity of KCNQ2 potentiators: effect on human KCNQ1. shares compounds with KCNQ2 enhance. 1,200 compounds, 28% hits. CHO KCNQ1 stable, FluxOR thallium flux fluorescence; beyond 3SD, as % of vehicle-control signal. activation over 3SD threshold, % at 10 µM. AID 2283;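 active = fluorescence ratio rise of at least 3 SD of vehicle wells above their mean, in both replicate wells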
KCNQ2 pot conf: confirmation of rat KCNQ2 potassium channel potentiators; 1,200 compounds, 68% hits; shares compounds with KCNQ2 enhance; CHO-KCNQ2 cells, FluxOR thallium flux fluorescence; potentiation, less the hit threshold, % at 10 µM;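 active = fluorescence ratio rising 3 SD or more over the vehicle control mean in both replicates, plus primary screen hit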;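 note: peak minus minimum thallium fluorescence divided by baseline after K/Tl stimulus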
Kir2-1 sel: selectivity of KCNQ2 potentiators: effect on mouse Kir2.1; shares compounds with KCNQ2 enhance; HEK293 Kir2.1, FluxOR thallium flux fluorescence; activity over 3SD threshold, % at 10 µM; 1,200 compounds, 2% hits; AID 2345;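 active = fluorescence ratio rise of at least 3 SD above the vehicle-control mean, seen in both replicates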
KCNQ2 W236L MoA: rat KCNQ2 W236L mutant potentiation by KCNQ2 potentiators; CHO KCNQ2-W236L, automated patch clamp current; current increase over 3SD of negative controls (%), active compounds read high, % at 25 µM; 940 compounds, 10% hits; shares compounds with KCNQ2 enhance; AID 2558;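 active = current increase at least 3 SD of the untreated controls above them in both duplicate recordings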
Numbers stand for hits.

For COC(=O)C1(O)CC(CC(C)C)=NN1C(=O)c1ccccc1 (stereo not drawn) the results were KCNQ2 enhance 8.8, KCNQ2 block inactive, Kir21 confirm inactive, HEK293 ctr inactive, CHO-K1 ctr 8.6, KCNQ1 pot spec inactive, KCNQ2 pot conf 23, Kir2-1 sel inactive and KCNQ2 W236L MoA inactive.
Screening COc1ccc(C(=O)OC(C)C(=O)NC2CCCCC2C)cc1S(=O)(=O)N1CCOCC1 (stereo not drawn) returned KCNQ2 block inactive.
O=C(NCC1CCN(Cc2cccc(Cl)c2)CC1)Nc1ccccc1Cl was read as KCNQ2 enhance inactive and KCNQ2 block inactive.
For N#CC(c1ccc(Cl)cc1)c1ccc2c(C(F)(F)F)cc(C(F)(F)F)nc2n1 (stereo not drawn) the results were KCNQ2 enhance 18, KCNQ2 block inactive, Kir21 confirm inactive, HEK293 ctr inactive, CHO-K1 ctr inactive, KCNQ1 pot spec 47, KCNQ2 pot conf 21, Kir2-1 sel inactive and KCNQ2 W236L MoA inactive.
Cc1ccc(NC(=O)CC(O)(C(F)(F)F)C(F)(F)F)c(Br)c1 was read as KCNQ2 enhance 8.7, KCNQ2 block inactive, Kir21 confirm inactive, HEK293 ctr inactive, CHO-K1 ctr 54, KCNQ1 pot spec 54, KCNQ2 pot conf 31, Kir2-1 sel inactive and KCNQ2 W236L MoA inactive.
For COc1ccc2c(Cl)c(C(=O)N/N=C3\CCCC(=O)C3)sc2c1 the results were KCNQ2 block inactive.
COc1ccccc1C(=O)OCC(=O)NC1CCCC1 was read as KCNQ2 block inactive.
Screening COc1ccccc1CNC(=O)c1sccc1-c1ccccc1 returned KCNQ2 block inactive, Kir21 confirm 74% and HEK293 ctr inactive.
`CN1CCN(C(=O)c2cc([N+](=O)[O-])ccc2Cl)CC1` gave KCNQ2 enhance inactive and KCNQ2 block inactive.
Cc1nnnn1/C(=C\c1ccccc1)C(=O)OCC(=O)NC(C)(C)C was read as KCNQ2 block inactive.
Screening COC(=O)c1sc(NC(=O)c2ccc(Cn3cc(Cl)cn3)o2)c(C#N)c1C returned KCNQ2 enhance inactive and KCNQ2 block inactive.
O=C(CCNS(=O)(=O)c1ccccc1F)N1CCN(C(c2ccccc2)c2ccccc2)CC1 was read as KCNQ2 enhance 16.5, KCNQ2 block inactive, Kir21 confirm inactive, HEK293 ctr inactive, CHO-K1 ctr inactive, KCNQ1 pot spec inactive, KCNQ2 pot conf 44.4, Kir2-1 sel inactive and KCNQ2 W236L MoA inactive.
`CCN1C(=O)N[C@@H](c2cccc(F)c2)C(C(=O)OC)=C1C` gave KCNQ2 enhance inactive and KCNQ2 block inactive.
For Cc1cc(C)c2c(=O)n(CC(=O)NCCCN3CCOCC3)sc2n1 the results were KCNQ2 enhance inactive and KCNQ2 block inactive.
COC(=O)c1cccc(NC(=S)Nc2ccc(Cl)c(Cl)c2)c1 was read as KCNQ2 enhance 5.4, KCNQ2 block inactive, Kir21 confirm inactive, HEK293 ctr inactive, CHO-K1 ctr inactive, KCNQ1 pot spec 1.4, KCNQ2 pot conf inactive, Kir2-1 sel inactive and KCNQ2 W236L MoA inactive.
CCOC(=O)C1=C(c2ccccc2)NC(=O)NC1c1cc(Cl)c(O)c(OC)c1 (stereo not drawn) was read as KCNQ2 block inactive.
For COc1ccc(C(=O)CCN2CCN(c3ccccc3OC)CC2)cc1 the results were KCNQ2 block inactive.
COc1ccc(CCNc2ncnc3sc(C)cc23)cc1OC was read as KCNQ2 block inactive, Kir21 confirm 65% and HEK293 ctr inactive.
For O=C(NC1CCN(Cc2ccccc2)CC1)c1ccccc1OCc1ccccc1 the results were KCNQ2 block inactive.
Screening Cc1oc2c(c1C(=O)O)C(=O)c1ccccc1C2=O returned KCNQ2 enhance inactive and KCNQ2 block inactive.
Screening COc1ccc(CCNC(=O)COc2cccc3c2OC(C)(C)C3)cc1OC returned KCNQ2 block inactive, Kir21 confirm 52% and HEK293 ctr inactive.
Screening Cc1ccc(CNC(=O)c2ccc(N3CCC4(CC3)CC(c3ccccc3)=NO4)c(N)c2)cc1 returned KCNQ2 enhance inactive and KCNQ2 block inactive.
COCCn1c(SCc2cccc(F)c2)nc2cc(C(=O)OC)ccc2c1=O was read as KCNQ2 block inactive.
For Oc1ccccc1/C=N/NC(=S)NC1CC2C=CC1C2 (stereo not drawn) the results were KCNQ2 enhance inactive and KCNQ2 block inactive.
Cc1ccc(C(=O)Nc2ccnc(-c3cccnc3)n2)cc1 was read as KCNQ2 enhance inactive and KCNQ2 block inactive.
Screening CCOc1ccccc1N(C(=O)c1ccccc1Cl)C1=NC(C)(C)CS1 returned KCNQ2 block inactive.
Screening COCCN(CCOC)C(=O)COC(=O)c1cc([N+](=O)[O-])ccc1Cl returned KCNQ2 block inactive.
Screening Cc1ccc(N2CC(C(=O)Nc3ccc(S(=O)(=O)Nc4nccc(C)n4)cc3)CC2=O)cc1 (stereo not drawn) returned KCNQ2 block inactive.
